Assay results as given in PubChem BioAssay AID1850 (Southern Research Specialized Biocontainment Screening …, 2009).
The whole screen tested about 310,000 compounds, of which about 1,000 (0.32%) were called active. How the calls were made is not given here. Only a sample is shown. Entries with a potency or affinity are not part of this list.

Assay: PhoP regulon inhibitors, Salmonella typhi PhoP promoter GFP reporter, confirmatory (AID 1850);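 further: 0% = induced wells with vehicle and 100% = uninduced wells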
Conditions: fluorescence, 4 h, at 50 µM, stronger effect = higher value

SMILES	inhibition
Cc1ccc(CS(=O)(=O)CCC(=O)NCC2CCCO2)cc1 (stereo unspecified)	-9.31% (inactive)
Cc1ccc2nc(SCC(=O)N3CCCC3)[nH]c2c1	-0.85% (inactive)
O=C(NC1CCCC1)c1ccc(Cl)s1	-8.57% (inactive)
O=C(NNC(=O)c1ccc(Br)s1)NC1CCCCC1	-2.75% (inactive)
Cc1ccsc1C(=O)C1CCCN(Cc2c(C)nn(C(C)C)c2C)C1 (stereo unspecified)	-6.7% (inactive)
COc1ccc(N2CC(O)=C(c3nc(-c4ccc(F)cc4)cs3)C2=N)cc1OC	-0.03% (inactive)
Nc1cc(=O)n(Cc2ccccc2)c(=O)n1-c1ccc(F)cc1	-13.9% (inactive)
O=C(OC1CCCCC1)c1cc2ccccc2oc1=O	9.64% (inactive)
c1ccc(C[C@H]2CN=C(Nc3ccccc3)N2CC2CCC2)cc1	0.99% (inactive)
CCn1c2nc(SCCN3CCOCC3)nnc2c2cc(C)cc(C)c21	-16.9% (inactive)
CN(C)CCCn1c(SCC(=O)N2CC(=O)Nc3ccccc32)nc2ccccc2c1=O	0.42% (inactive)
CCCn1c(SCC(=O)N2c3ccccc3Sc3ccccc32)nc2ccccc21	-6.61% (inactive)
CCN1CCCC1CNC(=O)c1ccc(N2CCOCC2)c(NS(=O)(=O)c2ccc(OC)cc2)c1 (stereo unspecified)	2.06% (inactive)
CCN1CSC(=S)N(Cc2ccccc2)C1	-1.16% (inactive)
COc1ccc(CN2CN(C(C)C)CSC2=S)cc1	16.3% (inactive)
NCCCC[C@@H]1NC(=O)c2cc([N+](=O)[O-])cc(I)c2SC[C@@H](C(=O)NCC(N)=O)NC(=O)CNC1=O	-0.813% (inactive)
CCOc1cc(CNCCCN2CCOCC2)ccc1OCC(=O)Nc1cccc2ccccc12	9.38% (inactive)
COc1cc(CNCCCN2CCOCC2)ccc1OCC(=O)Nc1cccc(C(F)(F)F)c1	8.04% (inactive)
CC(C)c1ccccc1NC(=O)C1CN(S(=O)(=O)c2ccccc2)CCN1S(=O)(=O)c1ccccc1 (stereo unspecified)	-5.27% (inactive)
O=C(N/C(=C/c1cccnc1)C(=O)N1CCOCC1)c1ccccc1Cl	1.54% (inactive)
COc1ccc(C)cc1Nc1n[n+](-c2ccccc2)c(-c2ccc(N(C)C)cc2)s1	-6.34% (inactive)
C[n+]1c(-c2ccccc2)sc2ccccc21	-0.28% (inactive)
CCCCn1c(SCC(=O)Nc2cc(C)on2)nnc1-c1ccncc1	7.28% (inactive)
Cc1ccc(C(=O)N/C(=C\c2ccco2)C(=O)N2CCCCC2)cc1	11.1% (inactive)
CC1=C(C#N)C(c2ccccc2)C2=C(N1)c1ccccc1C2=O (stereo unspecified)	-2.93% (inactive)
CC(=O)C1=C(C)NC2=C(C(=O)c3ccccc32)C1c1ccccc1 (stereo unspecified)	-9.36% (inactive)
